From PubChem BioAssay come the findings set out here.

Records with an inconclusive call do not appear. Calls of active or inactive are those of the source.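 The calls were made as follows, unless noted: active = thallium flux through the channel raised or lowered by more than 3 SD from vehicle-only wells, actives on both sides; inactive = the rest.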

Broadly, the inhibition is the drop in the measured response relative to a control, in per cent. Usually remaining activity stands for the signal under treatment as a percentage of the control signal.

In assay [1] the target is Single-stranded DNA-binding protein (Escherichia coli (strain K12)) (UniProt P0AGE0). Nature of the assay: E. coli SSB displacement from DNA, counter-screen for HCV NS3 helicase inhibitor project, biochemical, fluorescence polarization, NIH Clinical Collection (AID 743271; in the data active = inhibition above about 28%). As to conditions: stronger effect = higher value, concentration not given here. On the technique in general: Counterscreens check selectivity or assay interference.

Assay [2] in a line: fluorescence interference in NS3h assay format, artefact control for HCV NS3 helicase inhibitor project, biochemical, NIH Clinical Collection (AID 743272; call rule not given here;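 also: HCV NS3 helicase with a Cy5 labelled single stranded DNA probe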). As to conditions: fluorescence interference counterscreen, stronger effect = lower value.
Assay [3] is described as follows: growth inhibition of DIPG glioma cells, dose response, cell-based, SU-DIPG-XVII, MIPE5.0, CellTiter-Glo, qHTS (AID 1347060; cut-off not given, nearly all actives have AC50 up to about 26 µM). As to conditions: SU-DIPG-XVII viability, CellTiter-Glo ATP luminescence. (In general: In ATP-based viability assays light output follows the ATP content of the culture.)
A short description of assay [4]: growth inhibition of DIPG glioma cells, dose response, cell-based, SU-DIPG-XIII, MIPE4.0, CellTiter-Glo, qHTS (AID 1347061; cut-off not given, nearly all actives have AC50 up to about 37 µM;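 also: cells exposed to compound for 48 hours before readout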). As to conditions: SU-DIPG-XIII viability, CellTiter-Glo ATP luminescence.
The nature of assay [5]: growth inhibition of DIPG glioma cells, dose response, cell-based, JHH-DIPG-1, MIPE4.0, CellTiter-Glo, qHTS (AID 1347062; cut-off not given, nearly all actives have AC50 up to about 27 µM). As to conditions: JHH-DIPG-1 viability, CellTiter-Glo ATP luminescence.
A short description of assay [6]: SU-DIPG-VI glioma cell viability, MIPE4.0 library, CellTiter-Glo luminescence, qHTS (AID 1347066; cut-off not given, nearly all actives have AC50 up to about 30 µM;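 also: cells exposed to compound for 48 hours before readout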). To be noted: CellTiter-Glo ATP luminescence.
Assay [7] is described as follows: JHH-DIPG-1 glioma cell viability, MIPE5.0 library, CellTiter-Glo luminescence, qHTS (AID 1347067; cut-off not given, nearly all actives have AC50 up to about 26 µM;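 also: cells exposed to compound for 48 hours before readout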). As to conditions: JHH-DIPG-1 glioma viability, CellTiter-Glo ATP luminescence.
The test system of another assay is F380Y/beta1. Nature of the assay: modulators of BK channel variants, profiling panel, selectivity assay, cell-based, U2OS BacMam, thallium flux, beta subunits (AID 1259406).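 Also: initial slope of Thallos dye fluorescence rise after thallium is added; log ratio against the mean of 0.3% DMSO vehicle wells on the same plate.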 To be noted: at 30 µM.
A further assay relates to F380Y/beta4. Described as above. As to conditions: at 30 µM.
Assay [8] addresses Calcium-activated potassium channel subunit alpha-1 (Homo sapiens) + Leucine-rich repeat-containing protein 26 (Homo sapiens) (UniProt Q12791+Q2I0M4). The description is as above. To be noted: F380Y/Slo1WT/gamma1, at 30 µM.
The test system of another assay is R275C/beta4. The assay is described as above. As to conditions: at 30 µM.
Another assay deals with R275C/Slo1WT/beta2. The assay is described as above. As to conditions: at 30 µM.
Assay [9] in a line: growth inhibition of DIPG glioma cells, dose response, cell-based, SU-DIPG-IV, MIPE4.0, CellTiter-Glo, qHTS (AID 1347063; cut-off not given, nearly all actives have AC50 up to about 30 µM;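 also: compound exposure lasted 48 hours before the viability readout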). To be noted: SU-DIPG-IV viability, CellTiter-Glo ATP luminescence.
Assay [10] is described as follows: SU-DIPG-XXV glioma cell viability, MIPE5.0 library, qHTS (AID 1347068; cut-off not given, nearly all actives have IC50 up to about 30 µM).
The test system of assay [11] is Neuropilin-2 / VEGF-C interaction (human). Nature of the assay: inhibitors of NRP2–VEGF-C binding, biochemical, microplate binding format, z-score (AID 743281; call rule not given here). As to conditions: microplate NRP2/VEGF-C binding assay; stronger effect = lower value.
For assay [12], the system named is Aerobactin synthetase IucA (Klebsiella pneumoniae). Briefly: IucA aerobactin synthetase inhibitors, biochemical, Tocris library, absorbance (AID 1345561; call rule not given here;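 also: 100% = enzyme without compound and 0% = no enzyme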). To be noted: purified IucA enzyme assay, absorbance (OD) read-out; stronger effect = lower value;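 tested at 8 µM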.

Sequence of Calcium-activated potassium channel subunit alpha-1 (Homo sapiens) + Leucine-rich repeat-containing protein 26 (Homo sapiens) (Q2I0M4 whole entry, looked up, one chain of several): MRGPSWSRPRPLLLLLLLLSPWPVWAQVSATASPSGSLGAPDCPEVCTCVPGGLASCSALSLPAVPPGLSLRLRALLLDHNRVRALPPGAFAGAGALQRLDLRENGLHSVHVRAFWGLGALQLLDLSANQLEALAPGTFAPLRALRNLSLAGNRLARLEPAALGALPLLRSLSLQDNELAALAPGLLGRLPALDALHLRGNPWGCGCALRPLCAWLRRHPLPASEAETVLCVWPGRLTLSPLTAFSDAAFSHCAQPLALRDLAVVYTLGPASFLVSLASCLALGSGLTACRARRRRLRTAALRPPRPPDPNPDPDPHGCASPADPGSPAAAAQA

Regarding `C=C1C[C@@H]2[C@H](CC[C@]3(C)C(=O)CC[C@@H]23)[C@@]2(C)C=CC(=O)C=C12`, the inhibition in assay [1] is 2.98% (inactive). In addition, in assay [2], the fluorescence ratio is 1.05 (inactive). The molecule was called inactive in assay [3], in assay [4], in [5], in [6] and in assay [7]. For the same molecule, the log fold change Tl+ flux in the assay with F380Y/beta1 was 0.059 (inactive); in the assay on F380Y/beta4 it was 0.013 (inactive); in assay [8], 0.0186 (inactive); with R275C/beta4, 0.0226 (inactive); in the assay with R275C/Slo1WT/beta2 it was 0.0155 (inactive).

Consider `CC(C)c1cccc(C(C)C)c1O`, for which, in [1], the inhibition is 4.1% (inactive). Further, the fluorescence ratio in assay [2] is 0.87 (inactive). Moreover, the result in assay [3], in assay [5], in assay [9], in assay [6], in assay [7] and in assay [10] was inactive. In addition, the log fold change Tl+ flux in the assay on F380Y/beta1 was -0.0717 (inactive); with F380Y/beta4 it was -0.00471 (inactive); in assay [8], -0.0487 (inactive); in the assay on R275C/beta4, -0.0411 (inactive); in the assay with R275C/Slo1WT/beta2, -0.0465 (inactive).

`COc1cccc([C@@]2(O)CCCC[C@@H]2CN(C)C)c1`: in assay [11], the z-score was 0.404 (inactive). The log fold change Tl+ flux in the assay with F380Y/beta1 was -0.0211 (inactive); with F380Y/beta4 it was -0.0244 (inactive); in [8] it was -0.0312 (inactive); with R275C/beta4 it was -0.00931 (inactive); in the assay with R275C/Slo1WT/beta2, 0.0567 (inactive).

For `COc1ccc(C(=O)N2CCCC2=O)cc1`, the remaining activity in [12] is 97.7% (inactive). The call in assay [3], in assay [4], in [5], in assay [9], in assay [6] and in assay [7] was inactive. The call in assay [10] was inactive.

Take `c1ccc2c(c1)OCC(C1=NCCN1)O2` (stereo not drawn): the remaining activity in assay [12] is 99.1% (inactive).

Take `c1ccc2c(c1)Nc1ccccc1S2`: the inhibition in assay [1] was 5.12% (inactive). In assay [2], the fluorescence ratio was 0.95 (inactive). The z-score in assay [11] was 0.0903 (inactive). The log fold change Tl+ flux is 0.0323 (inactive) with F380Y/beta1; -0.0296 (inactive) in the assay on F380Y/beta4; -0.0274 (inactive) in [8]; -0.0162 (inactive) in the assay on R275C/beta4; 0.00584 (inactive) with R275C/Slo1WT/beta2.

Turning to `NC(=O)OCCCc1ccccc1`, the inhibition in assay [1] is -1.64% (inactive). For the same molecule, the fluorescence ratio in assay [2] was 1.03 (inactive). In addition, in assay [11], the z-score was -0.636 (inactive). Besides, the log fold change Tl+ flux with F380Y/beta1 is 0.00909 (inactive); with F380Y/beta4, 0.0583 (inactive); in assay [8] it was -0.0246 (inactive); in the assay with R275C/beta4, -0.0265 (inactive); with R275C/Slo1WT/beta2, 0.0397 (inactive).

With `Nc1ccncc1`, the remaining activity in assay [12] was 127% (inactive).

As to `CCC(COC(=O)c1cc(OC)c(OC)c(OC)c1)(c1ccccc1)N(C)C` (stereo not drawn), the inhibition in assay [1] is -0.87% (inactive). In addition, the fluorescence ratio in assay [2] was 0.98 (inactive). In addition, the z-score in assay [11] was -1.07 (inactive). Moreover, the log fold change Tl+ flux was -0.135 (active) in the assay on F380Y/beta1; -0.301 (active) in the assay on F380Y/beta4; -0.141 (active) in [8]; -0.198 (active) with R275C/beta4; -0.104 (active) in the assay on R275C/Slo1WT/beta2.

For `CN[C@@H]1C[C@@H](c2ccc(Cl)c(Cl)c2)c2ccccc21`, the inhibition in assay [1] was -3.95% (inactive). The fluorescence ratio in assay [2] is 0.97 (inactive). Also, in [11], the z-score was 0.266 (inactive). The remaining activity in [12] is 118% (inactive). Also, the log fold change Tl+ flux in assay [8] is 0.0738 (inactive).

Regarding `CN1C(=O)CN=C(c2ccccc2)c2cc([N+](=O)[O-])ccc21`, in assay [1], the inhibition was 1.44% (inactive). Further, the fluorescence ratio in [2] is 1.04 (inactive). For the same molecule, in assay [11], the z-score is -0.553 (inactive). Also, the log fold change Tl+ flux in the assay with F380Y/beta1 was -0.0526 (inactive); with F380Y/beta4, 0.0228 (inactive); in assay [8], -0.000886 (inactive); in the assay on R275C/beta4 it was 0.0115 (inactive); with R275C/Slo1WT/beta2, 0.0318 (inactive).

Turning to `O=C(O)C(Cl)Cl`, the inhibition in [1] was 0.67% (inactive). Also, the fluorescence ratio in [2] is 0.96 (inactive). Besides, in assay [11], the z-score was 0.208 (inactive). Moreover, the remaining activity in assay [12] was 99.4% (inactive). For the same molecule, the log fold change Tl+ flux is -0.0051 (inactive) in the assay with F380Y/beta1; -0.0155 (inactive) in the assay on F380Y/beta4; -0.0139 (inactive) in assay [8]; -0.0167 (inactive) with R275C/beta4; -0.0385 (inactive) with R275C/Slo1WT/beta2.

Consider `CCOC(=O)c1cncn1C(C)c1ccccc1` (stereo not drawn), for which the log fold change Tl+ flux with F380Y/beta1 was 0.00176 (inactive); in the assay with F380Y/beta4, 0.0301 (inactive); in assay [8], -0.00742 (inactive); in the assay on R275C/beta4, -0.000383 (inactive); in the assay with R275C/Slo1WT/beta2, -0.0322 (inactive).

Turning to `CN1C(=O)COc2c(C(=O)NC3CN4CCC3CC4)cc(Cl)cc21` (stereo not drawn), the inhibition in assay [1] is 3.75% (inactive). Besides, the fluorescence ratio in [2] is 1.02 (inactive). Also, in assay [11], the z-score was 0.29 (inactive). The outcome in [3], in [4], in [5], in assay [9] and in assay [10] was inactive. Moreover, the log fold change Tl+ flux with F380Y/beta1 is 0.0287 (inactive); in the assay with F380Y/beta4, 0.0243 (inactive); in assay [8] it was 0.0336 (inactive); in the assay on R275C/beta4, -0.016 (inactive); with R275C/Slo1WT/beta2, -0.0098 (inactive).

Take `CN1CCN(C(=O)O[C@H]2c3nccnc3C(=O)N2c2ccc(Cl)cn2)CC1`: in assay [1], the inhibition was -4.29% (inactive). Also, in assay [2], the fluorescence ratio is 1.03 (inactive). Moreover, the call in assay [4], in [5], in [9] and in assay [6] was inactive. In addition, the log fold change Tl+ flux in the assay on F380Y/beta1 was -0.0113 (inactive); in the assay with F380Y/beta4, -0.00667 (inactive); in assay [8], -0.0271 (inactive); in the assay on R275C/beta4, 0.00608 (inactive); with R275C/Slo1WT/beta2, -0.0138 (inactive).

Consider `C[C@]12CC[C@H](O)CC1=CC[C@@H]1[C@@H]2CC[C@]2(C)C(=O)CC[C@@H]12`, for which the inhibition in assay [1] was -2.76% (inactive). In assay [2], the fluorescence ratio was 0.97 (inactive).
